From PubChem BioAssay AID1159580 (chemical genetic matrix, 2015)
The campaign covered roughly 5,500 compounds. About 2,000 (36%) were called active. Another 18% or so got no clear call; they are omitted. Rule as the data show it: active = normalized growth mostly below about 0.91 (no sharp cut-off); inconclusive = no clear call, values can overlap the other calls; inactive = mostly above about 0.92. This is one part of the list.

Test: chemical genetic growth profiling, strain panel (AID 1159580);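 also: tested at 20 µM; growth read once vehicle control cultures reached saturation at 30 °C; 1 = growth at the plate median or of vehicle wells; lower values mean less growth of the strain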
Settings: growth OD
[1] = S. cerevisiae deletion strains, locus YGR078C, strain PAC10, stronger effect = lower value
[2] = S. cerevisiae deletion strains, locus YJR075W, strain HOC1, stronger effect = lower value
[3] = S. cerevisiae deletion strains, locus YNL128W, strain TEP1, stronger effect = lower value
[4] = S. cerevisiae deletion strains, locus YNL153C, strain GIM3, stronger effect = lower value
[5] = S. cerevisiae deletion strains, locus YNL322C, strain KRE1, stronger effect = lower value
[6] = S. cerevisiae deletion strains, locus YPL055C, strain LGE1, stronger effect = lower value
[7] = S. cerevisiae deletion strains, locus YAL013W, strain DEP1, stronger effect = lower value
[8] = S. cerevisiae deletion strains, locus YBR229C, strain ROT2, stronger effect = lower value
[9] = S. cerevisiae deletion strains, locus YDL101C, strain DUN1, stronger effect = lower value
[10] = S. cerevisiae deletion strains, locus YDR150W, strain NUM1, stronger effect = lower value
[11] = S. cerevisiae deletion strains, locus YEL061C, strain CIN8, stronger effect = lower value
[12] = S. cerevisiae deletion strains, locus YHR030C, strain SLT2, stronger effect = lower value
[13] = S. cerevisiae deletion strains, locus YJR043C, strain POL32, stronger effect = lower value
[14] = S. cerevisiae deletion strains, locus YKL190W, strain CNB1, stronger effect = lower value
[15] = S. cerevisiae deletion strains, locus YLR039C, strain RIC1, stronger effect = lower value
[16] = S. cerevisiae deletion strains, locus YLR262C, strain YPT6, stronger effect = lower value
[17] = S. cerevisiae deletion strains, locus YMR263W, strain SAP30, stronger effect = lower value
[18] = S. cerevisiae deletion strains, locus YPL241C, strain CIN2, stronger effect = lower value

Measured: normalized growth

CN(C)C(=O)N=NC(=O)N(C)C
inactive: S. cerevisiae deletion strains, locus YAL040C, strain CLN3, stronger effect = lower value 0.985 | S. cerevisiae deletion strains, locus YCL061C, strain MRC1 (second series), stronger effect = lower value 0.994 | S. cerevisiae deletion strains, locus YDR363W, strain ESC2, stronger effect = lower value 1.04 | S. cerevisiae deletion strains, locus YER002W, strain NOP16, stronger effect = lower value 1.03 | [1] 0.99 | [2] 1.02 | [3] 0.983 | [4] 0.968 | S. cerevisiae deletion strains, locus YNL175C, strain NOP13, stronger effect = lower value 0.996 | S. cerevisiae deletion strains, locus YNL197C, strain WHI3, stronger effect = lower value 0.984 | S. cerevisiae deletion strains, locus YNL224C, strain SQS1, stronger effect = lower value 1.01 | [5] 1.02 | S. cerevisiae deletion strains, locus YOR083W, strain WHI5 (second series), stronger effect = lower value 0.968 | [6] 1.06

O=C1CC2(CCCC2)C(=O)N1CCNc1nccc(C(F)(F)F)n1
inactive: [7] 1.01 | [8] 0.991 | S. cerevisiae deletion strains, locus YCL061C, strain MRC1, stronger effect = lower value 0.977 | [9] 0.985 | [10] 1.05 | [11] 1.01 | [1] 0.982 | [12] 0.994 | S. cerevisiae deletion strains, locus YHR087W, strain rtc3, stronger effect = lower value 1.03 | S. cerevisiae deletion strains, locus YJL187C, strain SWE1, stronger effect = lower value 0.995 | [13] 0.999 | [2] 0.97 | [14] 0.984 | [15] 0.935 | S. cerevisiae deletion strains, locus YLR058C, strain SHM2 (second series), stronger effect = lower value 0.975 | S. cerevisiae deletion strains, locus YLR085C, strain ARP6, stronger effect = lower value 0.999 | [16] 0.972 | S. cerevisiae deletion strains, locus YML094W, strain GIM5, stronger effect = lower value 1 | S. cerevisiae deletion strains, locus YMR219W, strain ESC1, stronger effect = lower value 0.997 | [17] 1.01 | [3] 0.989 | [4] 1.01 | S. cerevisiae deletion strains, locus YNL298W, strain CLA4 (second series), stronger effect = lower value 0.964 | [5] 0.993 | S. cerevisiae deletion strains, locus YNR030W, strain Alg12, stronger effect = lower value 0.986 | [6] 1.03 | [18] 1 | S. cerevisiae deletion strains, locus YPR135W, strain CTF4, stronger effect = lower value 0.941

COc1cc(-c2oc3cc(O)ccc3c(=O)c2O)cc(OC)c1OC
inactive: [7] 1.01 | S. cerevisiae deletion strains, locus YBR021W, strain FUR4, stronger effect = lower value 1.02 | [8] 1.01 | S. cerevisiae deletion strains, locus YCL029C, strain bik1, stronger effect = lower value 1.01 | S. cerevisiae deletion strains, locus YDL035C, strain GPR1, stronger effect = lower value 1 | S. cerevisiae deletion strains, locus YDL074C, strain BRE1, stronger effect = lower value 0.996 | [9] 0.999 | S. cerevisiae deletion strains, locus YDL134C, strain PPH21, stronger effect = lower value 1 | S. cerevisiae deletion strains, locus YDL185W, strain tfp1, stronger effect = lower value 0.996 | S. cerevisiae deletion strains, locus YDL192W, strain arf1, stronger effect = lower value 0.999 | S. cerevisiae deletion strains, locus YDR101C, strain arx1, stronger effect = lower value 1 | [10] 1.01 | S. cerevisiae deletion strains, locus YDR162C, strain NBP2, stronger effect = lower value 0.989 | S. cerevisiae deletion strains, locus YDR318W, strain mcm21, stronger effect = lower value 1.02 | S. cerevisiae deletion strains, locus YDR388W, stronger effect = lower value 0.999 | S. cerevisiae deletion strains, locus YDR502C, strain sam2, stronger effect = lower value 1 | [11] 0.998 | S. cerevisiae deletion strains, locus YER110C, stronger effect = lower value 1.01 | S. cerevisiae deletion strains, locus YER155C, strain BEM2, stronger effect = lower value 1.02 | S. cerevisiae deletion strains, locus YER167W, strain BCK2, stronger effect = lower value 1.02 | S. cerevisiae deletion strains, locus YGL078C, strain dbp3, stronger effect = lower value 0.995 | S. cerevisiae deletion strains, locus YGL086W, strain mad1, stronger effect = lower value 1.02 | S. cerevisiae deletion strains, locus YGL248W, strain PDE1, stronger effect = lower value 1 | [1] 0.989 | S. cerevisiae deletion strains, locus YGR135W, strain pre9, stronger effect = lower value 0.981 | S. cerevisiae deletion strains, locus YGR229C, strain SMI1, stronger effect = lower value 0.98 | S. cerevisiae deletion strains, locus YGR252W, strain gcn5, stronger effect = lower value 1.06 | [12] 1.01 | S. cerevisiae deletion strains, locus YHR079C, strain IRE1 (second series), stronger effect = lower value 1.01 | S. cerevisiae deletion strains, locus YHR094C, strain hxt1, stronger effect = lower value 1.01 | S. cerevisiae deletion strains, locus YHR129C, strain ARP1, stronger effect = lower value 0.998 | S. cerevisiae deletion strains, locus YHR200W, strain rpn10, stronger effect = lower value 1.01 | S. cerevisiae deletion strains, locus YIL066C, strain RNR3, stronger effect = lower value 1 | S. cerevisiae deletion strains, locus YIL073C, strain SPO22, stronger effect = lower value 1.05 | S. cerevisiae deletion strains, locus YIL125W, strain kgd1, stronger effect = lower value 1.01 | S. cerevisiae deletion strains, locus YIR030C, strain dcg1, stronger effect = lower value 1.01 | S. cerevisiae deletion strains, locus YJL095W, strain BCK1, stronger effect = lower value 0.984 | S. cerevisiae deletion strains, locus YJL134W, strain LCB3, stronger effect = lower value 0.996 | S. cerevisiae deletion strains, locus YJL168C, strain set2, stronger effect = lower value 1.01 | S. cerevisiae deletion strains, locus YJL187C, strain SWE1 (second series), stronger effect = lower value 0.99 | [13] 1.01 | [2] 1.01 | S. cerevisiae deletion strains, locus YKL009W, strain mrt4, stronger effect = lower value 1.04 | S. cerevisiae deletion strains, locus YKL068W, stronger effect = lower value 0.998 | S. cerevisiae deletion strains, locus YKL085W, strain MDH1 (second series), stronger effect = lower value 1.02 | S. cerevisiae deletion strains, locus YKL085W, strain MDH1, stronger effect = lower value 1.02 | [14] 1.01 | S. cerevisiae deletion strains, locus YKR001C, strain vps1, stronger effect = lower value 1.01 | [15] 1.02 | S. cerevisiae deletion strains, locus YLR058C, strain SHM2, stronger effect = lower value 0.999 | S. cerevisiae deletion strains, locus YLR102C, strain apc9, stronger effect = lower value 1.01 | [16] 0.979 | S. cerevisiae deletion strains, locus YLR268W, strain sec22, stronger effect = lower value 1 | S. cerevisiae deletion strains, locus YLR330W, strain CHS5, stronger effect = lower value 1 | S. cerevisiae deletion strains, locus YLR342W, strain FKS1 (second series), stronger effect = lower value 1.05 | S. cerevisiae deletion strains, locus YLR371W, strain rom2, stronger effect = lower value 1.02 | S. cerevisiae deletion strains, locus YLR418C, strain cdc73, stronger effect = lower value 0.974 | S. cerevisiae deletion strains, locus YML016C, strain PPZ1, stronger effect = lower value 1 | S. cerevisiae deletion strains, locus YML032C, strain rad52, stronger effect = lower value 1.03 | S. cerevisiae deletion strains, locus YML124C, strain tub3, stronger effect = lower value 1.01 | S. cerevisiae deletion strains, locus YMR078C, strain ctf18, stronger effect = lower value 1.02 | S. cerevisiae deletion strains, locus YMR223W, strain ubp8, stronger effect = lower value 1.01 | [17] 1.01 | S. cerevisiae deletion strains, locus YMR307W, strain GAS1, stronger effect = lower value 0.995 | S. cerevisiae deletion strains, locus YNL067W, strain RPL9B, stronger effect = lower value 0.986 | [3] 0.996 | [4] 0.986 | S. cerevisiae deletion strains, locus YNL233W, strain BNI4, stronger effect = lower value 0.969 | S. cerevisiae deletion strains, locus YNL250W, strain rad50, stronger effect = lower value 1 | S. cerevisiae deletion strains, locus YNL271C, strain bni1, stronger effect = lower value 1.02 | S. cerevisiae deletion strains, locus YNL298W, strain CLA4, stronger effect = lower value 1.01 | S. cerevisiae deletion strains, locus YNL307C, strain MCK1, stronger effect = lower value 1.02 | [5] 1 | S. cerevisiae deletion strains, locus YNR052C, strain pop2, stronger effect = lower value 1.02 | S. cerevisiae deletion strains, locus YOL006C, strain TOP1, stronger effect = lower value 0.999 | S. cerevisiae deletion strains, locus YOL012C, strain htz1 1.14 | S. cerevisiae deletion strains, locus YOL147C, strain pex11, stronger effect = lower value 1.01 | S. cerevisiae deletion strains, locus YOR061W, strain CKA2, stronger effect = lower value 1 | S. cerevisiae deletion strains, locus YOR069W, strain VPS5, stronger effect = lower value 1 | S. cerevisiae deletion strains, locus YOR136W, strain idh2, stronger effect = lower value 1.02 | S. cerevisiae deletion strains, locus YOR144C, strain elg1, stronger effect = lower value 1 | S. cerevisiae deletion strains, locus YOR184W, strain ser1, stronger effect = lower value 1.04 | S. cerevisiae deletion strains, locus YOR316C, strain cot1, stronger effect = lower value 1 | [6] 1 | [18] 1.01 | S. cerevisiae deletion strains, locus YPR119W, strain clb2, stronger effect = lower value 1 | S. cerevisiae deletion strains, locus YPR141C, strain kar3, stronger effect = lower value 1.01 | S. cerevisiae deletion strains, locus YPR163C, strain tif3, stronger effect = lower value 0.991 | S. cerevisiae deletion strains, locus YPR167C, strain met16, stronger effect = lower value 1.01 | S. cerevisiae deletion strains, strain wtn01, stronger effect = lower value 1 | S. cerevisiae strains, strain wild type, stronger effect = lower value 0.994
